Screening data (PubChem)
AMA1-RON2 inh: qHTS for Inhibitors of AMA1-RON; Towards Development of Antimalarial Drug Lead: Primary Screen | Plasmodium falciparum AMA1 (3D7) - RON2 peptide interaction | AlphaScreen AMA1-biotinylated RON2 peptide binding | Potency, µM (highest dose often 58.2 µM), for inactives: top-dose activity change, negative = inhibition, actives largely listed as inhibitors | hit rate 0.2% among 360,000 | AID 720542, 2013;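 note: 0% = vehicle wells and -100% = peptide control; nearly all actives have a fitted effect of over 45% in size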
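AMA1 (3D7) with his tag at 25 nM final met compounds first, then biotinylated RON2 peptide at 25 nM; detection used donor plus acceptor beads, 10 µg/mL apiece, read by AlphaScreen after 30 min at room temperature.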
SARS PLP yeast: qHTS of Yeast-based Assay for SARS-CoV PLP | Potency, µM (titrated, usually from 32.9 µM), for the others: top-dose activity, positive = growth rescue, most hits filed as activators | S. cerevisiae expressing SARS-CoV PLpro, growth rescue | AID 485353, 2010 | hit rate 0.19% among 330,000; calls by dose curve; note: 0% is about no effect; nearly all actives have a fitted effect of over 55% in size
TbPYK inhibitor: qHTS of Trypanosoma Brucei Inhibitors; pyruvate kinase (Trypanosoma brucei), Q57TT1; TbPYK enzyme, Kinase-Glo Plus ATP luminescence, 45 min; AID 624173, 2012; Potency, µM (titrated, usually from 76.8 µM), for the others: top-dose activity, negative = inhibition, most hits filed as inhibitors; hit rate 0.12% among 410,000; note: % is set by controls: 0 for no effect and ±100 for the full control effect; nearly all actives have a fitted effect of over 50% in size
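T. brucei PYK with substrate was exposed to pin-transferred compounds across a concentration series, then started with 130 uM ADP (final). After 45 min at room temperature, Kinase-Glo Plus luminescence was read, normalized and curve-fitted.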
RE007 growth inh: qHTS Assay for Inhibitors of the HIV-1 protein Vpr; Potency, µM (top dose mostly 92.2 µM), for inactives: at the top dose activity change, negative = less growth, most hits filed as inhibitors; hit rate 0.21% among 360,000; S. pombe RE007 Vpr strain, BacTiter-Glo ATP luminescence, 24 h; active = well fitted falling curve with a large enough effect; inconclusive = small, poorly fitted or top-dose-only effect; inactive = no such curve, though single readings can be large or run the other way; note: % is set by controls: 0 for no effect and ±100 for the full control effect; nearly all actives have a fitted effect of over 50% in size
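Fission yeast strain RE007, carrying one chromosomally integrated HIV-1 vpr copy, was seeded at OD 0.01 in PMG+AL medium with 23 nL pinned compound. After 24 h at 30 °C and 99% humidity, viability was read by BacTiter-Glo luminescence.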
LmPK inhibitor: qHTS Assay for Inhibitors of Leishmania Mexicana Pyruvate Kinase (LmPK). Q27686. purified LmPK, Kinase-Glo ATP luminescence, 1 h. Potency, µM (titrated, usually from 57.5 µM), without a hit: at the top dose activity change, negative = inhibition, most hits filed as inhibitors. hit rate 0.37% among 290,000. AID 1721, 2009; note: % is set by controls: 0 for no effect and ±100 for the full control effect
Target sequence (Q27686 whole entry, looked up): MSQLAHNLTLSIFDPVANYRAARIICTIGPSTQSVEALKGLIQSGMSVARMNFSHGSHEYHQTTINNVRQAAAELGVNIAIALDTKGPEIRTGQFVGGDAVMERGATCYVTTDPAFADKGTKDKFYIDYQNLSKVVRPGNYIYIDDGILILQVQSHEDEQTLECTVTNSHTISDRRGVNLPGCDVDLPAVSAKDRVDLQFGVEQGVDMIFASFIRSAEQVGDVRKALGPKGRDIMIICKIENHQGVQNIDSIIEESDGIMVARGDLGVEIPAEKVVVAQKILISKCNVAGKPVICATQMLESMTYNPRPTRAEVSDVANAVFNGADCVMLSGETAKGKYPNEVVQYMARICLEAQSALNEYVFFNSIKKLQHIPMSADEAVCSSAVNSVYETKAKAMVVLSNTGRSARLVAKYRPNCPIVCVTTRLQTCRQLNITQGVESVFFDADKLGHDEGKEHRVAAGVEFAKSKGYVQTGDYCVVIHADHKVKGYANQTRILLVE
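Screened at intermediate enzyme activity to detect both inhibitors and activators: LmPK at 0.1 nM, with a 0.5 nM enzyme column as activation reference. PEP 0.5 mM, ADP 0.1 mM; ATP detected by luminescence after 1 h.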
Starred values were filed as active, the others as inactive; ? = inconclusive; . = no result given; [ ] = remark or other dose. Only some compounds are listed: those with a hit (about 0.81% of all), similar ones and a draw of the others. Unless noted, calls come from the whole dose curve; as a rule, active = well fitted curve in the direction sought with a large enough effect; inconclusive = small, poorly fitted or top-dose-only effect, or another doubt; inactive = no such curve, though single readings can be large; an effect the other way counts as inactive or inconclusive. Potency is the fitted concentration of half-maximal effect.

SMILES	AMA1-RON2 inh	SARS PLP yeast	TbPYK inhibitor	RE007 growth inh	LmPK inhibitor
Nc1ccc(Cl)cc1C(=O)c1ccccc1	-15.7%	0.1%	-1.3%	15.6%	8.7%
Cc1c(N)c(C)c([N+](=O)[O-])c(C)c1[N+](=O)[O-]	-6.2%	0.1%	3.8%	-3.7%	8.8%
CCOC(=O)c1csc(-c2sccc2Br)n1	10.9%	-1.5%	-22.1%	?	15.8µM*
COc1ccc(C(=O)Nc2cc(OC)cc(OC)c2)cc1	-8.0%	-2.8%	-5.1%	-10.0%	14.1µM*
COc1cc(C2CC(=O)Oc3c(C(CCN4CCCC(C)C4)c4ccc(N(C)C)cc4)c(OC)cc(OC)c32)cc(OC)c1OC (configuration not stated)	-26.6%	-3.8%	2.3%	5.0%	6.1%
COc1cc(OC)c2c(c1C(CCN1CCOCC1)c1ccc(N(C)C)cc1)OC(=O)CC2c1ccc(N(C)C)cc1 (configuration not stated)	14.1µM*	3.8%	-6.5%	4.3%	5.5%
COc1ccc(C2CC(=O)Oc3c(C(CCN4CCOCC4)c4cc(OC)c(OC)c(OC)c4)c(OC)cc(OC)c32)cc1 (configuration not stated)	-19.8%	0.2%	3.6%	-11.0%	9.5%
S=c1[nH]c(-c2ccccc2)cn1/N=C/c1cccnc1	85.3%	0.2%	?	19.7%	3.55µM*
C=C1CC2C3C=C(C)C4=CC(=O)CCC4(C)C3CCC2(C)[C@@]1(OC(C)=O)C(C)=O (some centres not stated)	.	.	2.1%	.	.
CO[C@@]1(NC(=O)CSC(F)F)C(=O)N2C(C(=O)O)=C(CSc3nnnn3CCO)CO[C@@H]21	.	.	-9.2%	.	.
CN(C)c1ccc(/C=C/C(=O)c2ccccc2O)cc1	14.1µM*	-5.2%	-11.8%	-6.1%	-0.8%[11.5 µM]
C[N+](C)(CCCCCC[N+](C)(C)C1c2ccccc2-c2ccccc21)C1c2ccccc2-c2ccccc21	.	.	3.0%	.	.
O=[N+]([O-])c1cnc2nc(-c3ccncc3)nn2c1O	42.0%	-8.4%	-10.6%	?	12.6µM*
COc1ccc(C2CC(=O)Oc3c(C(CCN4CCN(c5ccccc5)CC4)c4ccc(N(C)C)cc4)c(OC)cc(OC)c32)cc1 (configuration not stated)	11.2µM*	7.2%	1.7%	-15.9%	2.8%
CCC1CC2CC3c4[nH]c5ccc(OC)cc5c4CCN(C2)C13 (configuration not stated)	.	.	-11.4%[157 µM]	.	.
c1ccc2c(-c3cnn4cc(-c5ccc(N6CCNCC6)cc5)cnc34)ccnc2c1	.	.	0.0%	.	.
COc1cc2c(cc1/C=C/[N+](=O)[O-])OCO2	-8.5%	-23.5%	-7.3%	14.1µM*	-4.7%
CN1/C(=C\C=O)C(C)(C)c2ccccc21	1.2%	-0.7%	-1.8%	4.1%	5.2%
CC(=O)C1=C(C)NC(SCC(=O)c2ccccc2)=C(C#N)C1CC(C)C (configuration not stated)	-0.9%	-1.6%	31.6µM*	11.3%	4.9%
Cc1cccc(/C(N)=N/OC(=O)c2ccc(Br)o2)c1	15.2%	-61.2%	-17.1%	?	-22.6%
COc1cc(NCCC(=O)c2cccs2)c(OC)cc1Cl	14.1µM*	-5.0%	?	-28.1%	-4.8%
CCn1c(=O)c2c(n3c(=S)[nH]nc13)-c1ccccc1CC21CCCCC1	17.6%	-1.8%	?	0.1%	14.1µM*
CN(C)C(CNc1ccc(C(F)(F)F)cc1[N+](=O)[O-])c1ccccc1 (configuration not stated)	14.1µM*	2.5%	-4.3%	-26.9%	-6.1%
Cc1ccc(C(=O)O/N=C(\N)c2ccccn2)cc1	41.9%	-23.8%	?	?	14.1µM*
O=C1C(Cl)=C(NCCc2ccccc2)C(=O)c2ccccc21	12.6µM*	.	?	6.31µM*	.
SMILES	AMA1-RON2 inh	SARS PLP yeast	TbPYK inhibitor	RE007 growth inh	LmPK inhibitor
CCC1(C)N=C(c2ccc3c(c2)OCO3)CC(c2ccccc2O)N1 (configuration not stated)	-2.7%	-26.4%	-9.4%	-1.2%	10µM*
COc1ccc(C(=O)c2cn(Cc3ccc(F)cc3)c3c(F)cc(F)cc3c2=O)cc1	.	.	-1.3%	.	.
Cc1cnc(C(=O)O)cn1	.	.	-1.3%	.	.
Cc1cc(O)c(C=O)c2c1C(=O)Oc1c(CO)c(O)c3c(c1O2)C(O)OC3=O (configuration not stated)	1.12µM*	8.4%	2.5%	4.2%	-7.1%
CCc1ccc(C2=NN(S(C)(=O)=O)C(c3cccs3)C2)cc1 (configuration not stated)	13.1%	-16.8%	-6.9%	-14.4%	22.4µM*
O=C(Nc1nc2cc3c(cc2s1)OCO3)c1ccco1	4.0%	-4.6%	-10.1%	?	15.8µM*
O=C(O)c1ccc(/C=N/n2cc(-c3ccccc3)[nH]c2=S)cc1	85.7%	1.6%	?	-5.3%	14.1µM*
CN(CC1(C)CCCO1)S(=O)(=O)c1ccc(Cl)c(S(N)(=O)=O)c1 (configuration not stated)	.	.	0.0%	.	.
O=C1C(Cl)=C(Nc2ccccc2)C(=O)c2ccccc21	-4.3%	-18.0%	-2.8%	6.1%	-2.7%
CN1/C(=C\C=C\C2=[N+](C)c3ccc4ccccc4c3C2(C)C)C(C)(C)c2ccccc21	.	-31.2%	.	.	14.1µM*
N#C[C@H]1C[C@H]2C[C@@H]2N1C(=O)[C@@H](N)C12CC3CC(CC(O)(C3)C1)C2	.	.	-2.3%	.	.
COc1cc(C(CCN2CCCC(C)C2)c2c(OC)cc(OC)c3c2OC(=O)CC3c2ccc(N(C)C)cc2)cc(OC)c1OC (configuration not stated)	20µM*	-1.4%	-14.5%	0.4%	0.6%
COc1cc(C(CCN2CCOCC2)c2c(OC)cc(OC)c3c2OC(=O)CC3c2ccc(N(C)C)cc2)cc(OC)c1OC (configuration not stated)	20µM*	1.3%	-6.3%	-16.7%	0.4%
COc1cccc(C(=O)Nc2cccc(OC(C)=O)c2)c1	1.7%	-3.7%	-1.8%	-6.8%	25.1µM*
Cc1ccc(NC2=C/C(=N/S(=O)(=O)c3cccs3)c3ccccc3C2=O)cc1C	-14.5%	-5.2%	-13.9%	.	-19.7%
COc1ccc(/C=N/n2c(-c3cccs3)n[nH]c2=S)cc1	-1.0%	-5.1%	1.26µM*	-6.2%	-21.6%
COc1ccc(C(=O)NNC(=S)NC(=O)/C=C/c2cccs2)cc1	35.7%	-1.5%	-9.7%	-12.1%	25.1µM*
CCc1ccc2oc(-c3cc(N)ccc3Cl)nc2c1	-9.7%	-7.1%	-2.5%	15.8µM*	-27.6%
CC(=O)N[C@H]1[C@H](O[C@@H]2c3ccc(c(Cl)c3)Oc3cc4cc(c3O[C@@H]3O[C@H](CO)[C@@H](O)[C@H](O)C3C)Oc3ccc(cc3Cl)C[C@H]3NC(=O)[C@@H](N)c5ccc(O)c(c5)Oc5cc(O)cc(c5)[C@H](NC3=O)C(=O)N[C@H]4C(=O)N[C@H]3C(=O)N[C@@H]2C(=O)N[C@@H](C(=O)O)c2cc(O)cc(O[C@H]4O[C@H](CO)[C@@H](O)C(O)[C@@H]4O)c2-c2cc3ccc2O)O[C@H](CO)[C@@H](O)[C@@H]1O (some centres not stated)	.	.	3.2%[33.2 µM]	.	.
CCn1c(SCC#N)nc2c(c1=O)C1(CCCC1)Cc1ccccc1-2	-6.9%	0.3%	5.3%	4.4%	3.8%
CC(C)c1ccc(-c2noc(SCC(=O)N3CCCCC3)n2)cc1	.	.	-4.5%	.	.
Cc1cccc(/C(N)=N/OC(=O)c2cccnc2)c1	12.4%	0.4%	1.7%	-14.9%	22.4µM*
C[S+](C)CC[C@H](N)C(=O)O	.	.	-4.1%	.	.
CN(C)C(CNc1ccc(S(C)(=O)=O)cc1[N+](=O)[O-])c1ccccc1 (configuration not stated)	4.9%	8.5%	3.1%	-8.5%	2.5%
COc1ccc(C(=O)Nc2ccc3c(c2)OCCO3)cc1	0.5%	-4.5%	-18.8%	8.9%	25.1µM*
